Results published in the supplement of paper PMC3334620.
Over roughly 33,000 sequences, “E-score (-0.5 to 0.5)” has its median near -8e-05; the highest 2% begin near 0.23. The full list was thinned out, with the highest values kept by preference.

Molecular target: T1, Nrg2 (UniProt P38082)
T1 sequence: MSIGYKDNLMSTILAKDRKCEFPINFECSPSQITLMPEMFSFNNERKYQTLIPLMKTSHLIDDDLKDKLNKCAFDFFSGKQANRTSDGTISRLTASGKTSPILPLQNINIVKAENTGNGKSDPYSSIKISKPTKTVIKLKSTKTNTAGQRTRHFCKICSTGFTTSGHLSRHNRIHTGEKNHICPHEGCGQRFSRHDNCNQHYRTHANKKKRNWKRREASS
Experiment: PBM E-score (8-mer binding enrichment) (E-score (-0.5 to 0.5)); higher = stronger / more preferred TF binding
Details: protein concentration: 100 nM; construct: GST-full length
Experimental: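 Universal 'all 10-mer' protein binding microarrays (Agilent AMADID 015681) probed with GST-tagged S. cerevisiae TFs (full-length or DBD) made by in vitro transcription/translation (PURExpress), about 100-200 nM. Bound TF was detected with fluorescent anti-GST. Each ungapped 8-mer (which stands for itself and its reverse complement) is scored by the PBM enrichment score (E-score), a modified Wilcoxon-Mann-Whitney statistic from -0.5 to +0.5, computed with the Universal PBM Analysis Suite. Scale: above 0.35 generally sequence-specific binding.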

In order of rising “PBM E-score” value:
1. ACCCCCTA  -0.391
2. AGCCTCCC  -0.381
3. CGCTTACG  -0.284
4. AAGCTTCC  -0.206
5. GTCTTTTA  -0.195
6. TGGGGACA  -0.187
7. AAGGGAGC  -0.187
8. CAAAGGCA  -0.173
9. AGCCTGAT  -0.168
10. TAGAGCTA  -0.161
11. CCCCTGTC  -0.151
12. ACCAGTCG  -0.149
13. CACGGATG  -0.149
14. CCGCTGCG  -0.14
15. AACGAGGC  -0.139
16. GTTAGCGA  -0.131
17. AATCCTCC  -0.123
18. CCTTAGTC  -0.119
19. CGGTCTAA  -0.118
20. AGCCTGTG  -0.118
21. CTGCCACA  -0.117
22. GACCCTCA  -0.116
23. CTTCGTCC  -0.114
24. ACTGAACC  -0.111
25. CGTTCACC  -0.11
26. AACCTTAG  -0.109
27. ACTCGTTG  -0.109
28. CATTCGTA  -0.0996
29. GGATCTGA  -0.0992
30. TCGTTGAA  -0.0977
31. GAGTCTGA  -0.0871
32. CTATAAAC  -0.086
33. ACTGTTTA  -0.0842
34. CTCTGCTC  -0.0804
35. CTGCACCA  -0.0673
36. GCTTGCTA  -0.0547
37. ACTAGGGC  -0.0479
38. TAACCGAA  -0.0477
39. CATTGAGC  -0.0461
40. AAAATCAT  -0.0452
41. AGATCTAT  -0.0448
42. ACCGATCG  -0.0446
43. AGCGGATA  -0.042
44. ACCGACAC  -0.0406
45. CCGCCCAG  -0.0404
46. ACCACACG  -0.034
47. AGTGCTAG  -0.0309
48. CGCCATGA  -0.0296
49. AACGTCAC  -0.00893
50. AACGGATG  -0.00493
51. CCATTTAA  -0.00324
52. CCCCCTGA  -0.00244
53. GTCGTTTA  -0.00227
54. CTTCGTTC  -0.00176
55. ATTCGTCG  -0.00164
56. GTCACGGA  -0.00114
57. AATGAGGG  -0.00097
58. GCCCTGAC  -0.00086
59. AACCCATT  0.00038
60. CCGTTCAG  0.00062
61. TACCCTCA  0.00099
62. CGTTAAAG  0.00135
63. ACAGAGGA  0.00257
64. CTATCTAC  0.00786
65. ATACTATC  0.013
66. ATCCTGAG  0.0135
67. CGAGTTTA  0.0171
68. TACGGATA  0.0194
69. AACCTGTG  0.0227
70. ACCTTAGC  0.025
71. ACACTATG  0.0263
72. CAGTATGG  0.0291
73. TGAGTTAA  0.0318
74. CGCGGATC  0.037
75. ATATCTTG  0.0388
76. TAATAAGA  0.0444
77. GGGAGGAC  0.0465
78. AACCCTAG  0.0468
79. GTCAAAAC  0.0485
80. ACTCTATG  0.056
81. AATCGTTC  0.0566
82. AACCTGAT  0.0634
83. ATATAAAG  0.0638
84. CATTGGTA  0.0651
85. CACCCTGG  0.0652
86. ATGAGTAA  0.0697
87. ATATAACA  0.078
88. ATATAAAA  0.0793
89. CTCCTGAC  0.0802
90. ACCCCTGG  0.0828
91. ACTTCCTG  0.0859
92. ACTCGGAC  0.0898
93. GCCGGACA  0.0968
94. TACCCTAA  0.107
95. AACCTTAC  0.108
96. AAAACGGC  0.112
97. GACCCATA  0.118
98. ATCGAGGG  0.12
99. AGACAGCT  0.12
100. ACCCTTAG  0.123
101. CGAGCTAC  0.124
102. AAAGTTCG  0.127
103. AAATCAGA  0.129
104. TAATCAGA  0.133
105. AACCCTGC  0.134
106. ATCAATAC  0.136
107. AGTTGATC  0.137
108. CTACTTGC  0.141
109. CTACTATA  0.143
110. ATATAACC  0.145
111. CACCCTTA  0.147
112. AACGGATT  0.148
113. GACCCCTA  0.151
114. TAAATCGA  0.151
115. AGGAAAAC  0.151
116. ACCCTTAA  0.152
117. ACCCCTAG  0.153
118. GTATAAAC  0.156
119. GACCCTCC  0.16
120. ATTCGTTA  0.165
121. AACCCTTC  0.168
122. ACCGCGGG  0.171
123. ACCCCTAA  0.172
124. TACCCCTA  0.173
125. CGCGACGA  0.176
126. CCCCTGAG  0.176
127. ACCCCTTA  0.178
128. GACCCTAC  0.184
129. GGCCCTTA  0.185
130. CACCCTGC  0.191
131. AACCCTTG  0.194
132. AACCCTAT  0.195
133. CACCCTGA  0.201
134. ACCCTGTC  0.201
135. TATCCTGA  0.202
136. AAACGGAT  0.205
137. ATATCGAT  0.213
138. CGAGTTAC  0.215
139. TCTGACCA  0.216
140. ACTAAGAA  0.221
141. GAATCAGA  0.23
142. AACCCTTA  0.235
143. CCCCTGAC  0.235
144. CACGGATA  0.235
145. GACCCTAA  0.237
146. ATTCGTTG  0.239
147. AACCCATA  0.24
148. ATATAACG  0.243
149. AACCCTGT  0.244
150. CGCGGATA  0.246
151. CTACTATC  0.247
152. ACCCTGAT  0.249
153. AACCCCTA  0.25
154. ATATAAAT  0.252
155. ATATAAAC  0.255
156. ACCCCTAT  0.256
157. AACGGATA  0.258
158. CGAGTTAA  0.264
159. TACCCTGA  0.265
160. ATTCGTCC  0.27
161. ACCCTTAT  0.28
162. ATTCGTTC  0.28
163. ACCCTGTG  0.289
164. AACCTTAA  0.293
165. ACCCCTGA  0.297
166. AACCCTGG  0.315
167. GACCCTTA  0.321
168. GACCCTGC  0.331
169. ACCCTGAC  0.334
170. ACCCTGAG  0.368
171. AACCCTGA  0.385
172. GACCCTGA  0.389
